From PubChem BioAssay (NCATS) come the findings set out here.

Several values for one entry are separate records, joined by “and”; a condition that tells them apart may be missing. Identical values can stand only once. Records with an inconclusive call do not appear. Where a structure was tested more than once in an assay, its records may differ in their call. Activity calls are given as the source filed them. Unless noted, calls come from the whole dose curve; as a rule, active = well fitted curve in the direction sought with a large enough effect; inconclusive = small, poorly fitted or top-dose-only effect, or another doubt; inactive = no such curve, though single readings can be large; an effect the other way counts as inactive or inconclusive.

Assay [1] can be described thus: qHTS profiling of the MIPE4 collection as inhibitors of Plasmodium falciparum (HB3) proliferation (AID 743347; call rule not given here;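 note: plate controls were DMSO vehicle wells for no effect and artemisinin wells for full effect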). To be noted: P. falciparum HB3 in erythrocytes, SYBR Green DNA, 72 h; at 28.5 µM (top of the series) unless noted. An outline of the steps: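 Erythrocytes infected with P. falciparum (0.3% parasitemia, 2.5% hematocrit) incubated with compounds 72 h at 37 C, 5% CO2. Lysis with saponin/Triton buffer containing SYBR Green I, overnight at room temperature in the dark; DNA fluorescence (485/535 nm) normalised to 0.29 uM artemisinin and DMSO.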
A general note: qHTS replaces the single test concentration by a dilution series.

Assay [2] is described as follows: High-throughput drug toxicity screening in the BPDCN cell line Gen2.2 (AID 1224824; call rule not given here). To be noted: Gen2.2 BPDCN cells; at 45.8 µM (top of the series) unless noted. In short, it runs like this:
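CellTiter-Glo luminescence after 48 h compound exposure of Gen2.2 cells; percent activity set with DMSO as 100% and bortezomib (9.2 uM final) as 0%. Cells seeded at 500 per well, RPMI + 10% FBS, 37 °C.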

Assay [3] is described as follows: qHTS assay for measurement of the activity of small molecule inhibitors on Zika virus induced Caspase-3 activity in human iPSC derived neural progenitor cells (hNPCs) (AID 1224857). Note: % of control where 0% means no effect; nearly all actives have a fitted effect of over 65% in size. An outline of the steps: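 hNPCs seeded 350 cells/well, cultured 16–20 h; compounds added 1 h before ZIKV (2 FFU/cell), 37 C 6 h. Caspase-Glo 3/7 luminescence after 30 min RT; % inhibition from induction scaled to uninfected (0%) and infected (100%) wells.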

A short description of assay [4]: qHTS assay for measurement of the activity of small molecule inhibitors on Zika virus induced Caspase-3 activity in human astrocytoma cells (AID 1224859).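 Note: plate controls were ZIKV-infected untreated cells for no effect and uninfected cells for full effect.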 In short, it runs like this: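 Luminescence read-out (Caspase-Glo 3/7, 30 min RT) of caspase activity in SNB-19 cells infected 6 h with ZIKV, 2 FFU/cell, after 1 h compound pretreatment; % inhibition from induction normalised to uninfected (0%) and infected (100%) wells.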

A short description of assay [5]: qHTS Screen of the MIPE 4.0 Collection Against Ewings Sarcoma (RDES) (AID 1259252). Note: nearly all actives have a fitted effect of over 35% in size. Note: potency is the fitted concentration of half-maximal effect. In short, it runs like this: (§1)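 Here, cells in 5% FBS RPMI were exposed for two days (48 h) to compound dilutions added four hours after plating. ATP-based CellTiter-Glo luminescence measured viability, normalized to vehicle and no-cell blanks.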
Assay [6] can be described thus: qHTS Screen of the MIPE 4.0 Collection Against Ewings Sarcoma (TC71) (AID 1259253). Note: nearly all actives have a fitted effect of over 40% in size. Note: potency is the fitted concentration of half-maximal effect. An outline of the steps: as §1
Assay [7] in a line: qHTS Screen of the MIPE 4.0 Collection Against Ewings Sarcoma (TC32) (AID 1259256). Note: nearly all actives have a fitted effect of over 45% in size. Note: potency is the fitted concentration of half-maximal effect. In short, it runs like this:
as §1

Assay [8] in a line: P-glycoprotein substrates identified in KB-8-5-11 adenocarcinoma cell line, qHTS therapeutic library screen (AID 1346987). Note: nearly all actives have a fitted effect of over 65% in size. Note: potency is the fitted concentration of half-maximal effect. As to conditions: outcome: dose series up to 44.5 µM unless noted. In short, it runs like this: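 P-gp-mediated resistance screen: KB-8-5-11 cells treated 72 h with compounds in dose-response. CellTiter-Glo viability.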
Assay [9] can be described thus: Natriuretic polypeptide receptor (hNpr1) antagonism - Pilot counterscreen GloSensor control cell line (AID 1347045; calls by dose curve; note: potency is the fitted concentration of half-maximal effect). In short, it runs like this: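 This counterscreen uses HEK293 cells expressing the GIP/pGS-40F cGMP biosensor. Compound-treated cells are challenged with 50 uM sodium nitroprusside, and the luciferase signal is compared before and after stimulation.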
(The purpose of a counterscreen is to sort out artefacts and off-target activity.)

A short description of assay [10]: qHTS assay to identify small molecule inhibitors of chordoma cells - UCH-1 (AID 1259355). Note: % is set by controls: 0 for no effect and ±100 for the full control effect; nearly all actives have a fitted effect of over 55% in size. In short, it runs like this: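 Luminescent ATP read-out (CellTiter-Glo, 30min at room temperature) measured viability of UCH-1 cells exposed for 48hr to test drugs at 15 concentrations, co-dosed with a five-agent combination of auranofin, camptothecin, doxorubicin, rubitecan and topotecan.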

A short description of assay [11]: qHTS Screen of the MIPE 4.0 Collection Against Ewings Sarcoma (EW8) (AID 1259255).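 For viability: 100% = DMSO-treated cells and 0% = medium-only wells without cells.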 Note: nearly all actives have a fitted effect of over 35% in size. Note: potency is the fitted concentration of half-maximal effect. An outline of the steps:
as §1

The nature of assay [12]: Identifying Small Molecule Inhibitors of Pancreatic Cancer Stem Cells (SN12C, Adherent) (AID 1259358).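 Note: cell survival measured after 48 h of compound exposure.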 Note: potency is the fitted concentration of half-maximal effect. An outline of the steps:
(§2)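 Luminescent ATP readout (CellTiter-Glo) quantifies surviving cells after a 48 h drug incubation. Normalization uses DMSO wells as no inhibition and media-only wells as full inhibition; bortezomib served as positive control.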

The nature of assay [13]: Identifying Small Molecule Inhibitors of Pancreatic Cancer Stem Cells (SN12C, Spheroid) (AID 1259360).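 Note: 100% = DMSO-treated cells and 0% = wells without cells.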 An outline of the steps: (§3)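 Monolayer and spheroid cultures are compared. Spheroids form over 14 days in stem cell medium on hydrogel-coated low-attachment plates, then are exposed to compound for 48 h before CellTiter-Glo luminescence.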
Assay [14] can be described thus: Identifying Small Molecule Inhibitors of Pancreatic Cancer Stem Cells (A278, Adherent) (AID 1259361).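 Note: 100% = DMSO-treated cells and 0% = cell-free media-only wells; nearly all actives have a fitted effect of over 35% in size.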 In short, it runs like this:
as §2

Assay [15] in a line: P-glycoprotein substrates identified in KB-3-1 adenocarcinoma cell line, qHTS therapeutic library screen (AID 1346986). Note: nearly all actives have a fitted effect of over 60% in size. As to conditions: outcome: dose series up to 44.5 µM unless noted. In short, it runs like this:
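KB-3-1 parental cells and P-gp-overexpressing KB-8-5-11 (colchicine omitted during assay) plated at 500 cells/well, dosed in dose-response, incubated 72 h at 37 degree C. CellTiter-Glo luminescence read; KB-8-5-11 also tested with tariquidar.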

Assay [16] can be described thus: qHTS assay to identify small molecule inhibitors of chordoma cells - UCH-2 (AID 1259356). Note: % is set by controls: 0 for no effect and ±100 for the full control effect.
Assay [17] is described as follows: Identifying Small Molecule Inhibitors of Pancreatic Cancer Stem Cells (A2780, Spheroid) (AID 1259357).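 Note: potency is the fitted concentration of half-maximal effect; compound exposure lasted 48 h before the ATP luminescence read.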 To be noted: A2780 spheroid viability. An outline of the steps: as §3
The nature of assay [18]: Identifying Small Molecule Inhibitors of Pancreatic Cancer Stem Cells (Panc1, Spheroid) (AID 1259359).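 Note: potency is the fitted concentration of half-maximal effect; compound exposure lasted 48 h before reading.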 As to conditions: Panc1 spheroid cancer stem cell viability. In short, it runs like this: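 Cytotoxicity read by CellTiter-Glo luminescence after 48 h compound exposure at 37C; percent activity scaled between DMSO-treated cells and cell-free wells. Spheroid formats used cells pre-formed 14 days in stem cell media on hydrogel.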

The nature of assay [19]: Identifying Small Molecule Inhibitors of Pancreatic Cancer Stem Cells (Panc1, Adherent) (AID 1259362). Note: potency is the fitted concentration of half-maximal effect. As to conditions: Potency: viability. In short, it runs like this:
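Pre-formed 14-day tumor spheroids or adherent cells dosed and incubated 48 h, 37C, 5% CO2. Viability assessed by CellTiter-Glo.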

For `Clc1ccc2c(c1)C(N1CCNCC1)=Nc1ccccc1O2`, in assay [1], the growth, % of control came to 67.9%. Besides, the cell viability, % of control (lower = more cytotoxic) in assay [2] is 72.6%. Besides, the Potency entry in assay [3] and in [4] was “inactive” each time. Also, the Potency in assay [5] was 10.5 µM (active); in assay [6] it was 16.6 µM (active); in assay [7] it was 18.7 µM (active); in [8] it was “inactive and 20.6 µM (active)”.
`O=C1c2c(O)ccc(O)c2C(=O)c2c(NCCNCCO)ccc(NCCNCCO)c21` displayed a growth, % of control in assay [1] of 0.795%. Besides, the cell viability, % of control (lower = more cytotoxic) in assay [2] came to 6.11%. In addition, the Potency entry in assay [3] and in assay [7] was “inactive” each time. Further, the Potency in [5] was 0.166 µM (active); in assay [6], 0.0935 µM (active); in assay [8], 5.26 µM (active); in assay [9], 10.4 µM (active).
In [1], `CN1CCC(=C2c3ccccc3CC(=O)c3sccc32)CC1` gave a growth, % of control of 12.6%. For the same compound, the cell viability, % of control (lower = more cytotoxic) in assay [2] was determined as 14.3%. The Potency result in assay [3], in assay [4] and in assay [10] was “inactive” each time. Also, the Potency in assay [5] is 11.8 µM (active); in assay [6] it was 13.2 µM (active); in assay [7], 16.6 µM (active).
Take `COc1ccc(CCN(C)CCCC(C#N)(c2ccc(OC)c(OC)c2)C(C)C)cc1OC` (stereo not given): the cell viability, % of control (lower = more cytotoxic) in assay [2] worked out at 96.5% [at 92.2 µM]. Also, the Potency result in assay [3], in [4], in [5], in assay [11] and in [12] was “inactive” throughout. Besides, the compound was classed as inactive in assay [13]. In [14], the IC50 (viability decrease) result was “inactive”. The Potency in assay [8] was 20.6 µM (active).
In assay [1], `O=c1c(-c2ccc(O)cc2)coc2cc(O)cc(O)c12` gave a growth, % of control of 31.8%. In [2], the cell viability, % of control (lower = more cytotoxic) came out at 55.3%. In addition, the Potency result in assay [3], in assay [7], in assay [10], in assay [8] and in assay [9] was “inactive” throughout. Further, the Potency in assay [5] was 18.7 µM (active). In addition, in assay [15], the compound was classed as inactive.
Compound `CS(=O)(=O)CCNCc1ccc(-c2ccc3ncnc(Nc4ccc(OCc5cccc(F)c5)c(Cl)c4)c3c2)o1` showed a growth, % of control in assay [1] of 13%. Also, the cell viability, % of control (lower = more cytotoxic) in assay [2] stood at 4.7%. The Potency result in assay [3] and in assay [10] was “inactive” throughout. The Potency in assay [5] is 0.59 µM (active); in assay [6], 2 µM (active); in [11], 8.33 µM (active); in [7], 13.2 µM (active); in assay [17] it was 16.6 µM (active); in [12], 0.418 µM (active). Also, the Potency in assay [18] was 37.2 µM (active); in [19], 20.9 µM (active); in assay [8] it was 18.7 µM (active) and inactive and 20.6 µM (active). Moreover, the result in assay [16] was inactive.
`CN1CCN(CCCN2c3ccccc3Sc3ccc(Cl)cc32)CC1`: the growth, % of control in [1] worked out at 7.64%. Besides, in [2], the cell viability, % of control (lower = more cytotoxic) was found to be 107%. For the same compound, the Potency result in assay [3] and in [4] was “inactive” each time. Moreover, the Potency was 26.4 µM (active) in assay [7] and 23.5 µM (active) in [8].
Take `CN1CCC(=C2c3ccccc3C=Cc3ccccc32)CC1`: the growth, % of control in assay [1] is 12.5%. The cell viability, % of control (lower = more cytotoxic) in [2] came to 106%. The Potency entry in assay [3] and in assay [9] was “inactive” each time. Also, the Potency in assay [5] was 9.35 µM (active); in assay [6], 16.6 µM (active).
For `CNCCCC12CCC(c3ccccc31)c1ccccc12`, the growth, % of control in [1] is 7.27%. Moreover, in [2], the cell viability, % of control (lower = more cytotoxic) was determined as 8.38%. Besides, the Potency result in assay [3], in assay [4], in [10] and in assay [9] was “inactive” each time. Besides, the Potency in [7] was 23.5 µM (active); in assay [8] it was 20.9 µM (active). Besides, the call in assay [16] was inactive.
In turn, `CC1(C)O[C@H]2CC(=O)OC[C@]23[C@H]2CC[C@@]4(C)[C@H](c5ccoc5)OC(=O)[C@H]5O[C@]54[C@]2(C)C(=O)C[C@@H]13` came in with a growth, % of control in assay [1] of 107%. Besides, in assay [2], the cell viability, % of control (lower = more cytotoxic) came out at 131%. For the same compound, the Potency entry in assay [3], in assay [4], in assay [5], in assay [6], in assay [7] and in assay [10] was “inactive” each time. Further, the Potency result in [8] was “inactive”. For the same compound, the call in assay [16] and in assay [15] was inactive.
Consider `COc1ccc2[nH]cc(CCNC(C)=O)c2c1`, for which the growth, % of control in assay [1] was 79.2% and 70.9%. Further, in [2], the cell viability, % of control (lower = more cytotoxic) is 132%. Besides, the Potency result in assay [3], in [4], in assay [8] and in assay [9] was “inactive” each time. Further, the Potency was 1.18 µM (active) in assay [5], 1.05 µM (active) in [6] and 3.32 µM (active) in [7]. Besides, the compound was called inactive in assay [16].
On to `N[C@@H](Cc1c[nH]c2ccc(O)cc12)C(=O)O`, for which the growth, % of control in [1] turned out to be 99.6%. For the same compound, the cell viability, % of control (lower = more cytotoxic) in assay [2] is 126%. Also, the Potency result in assay [3], in assay [4], in assay [5], in assay [6], in assay [10] and in assay [8] was “inactive” throughout. Also, the Potency result in assay [9] is “inactive”. Besides, the outcome in [16] was inactive.
For the compound `O=C1N(c2ccccc2)c2ccccc2C1(Cc1ccncc1)Cc1ccncc1`, the growth, % of control in [1] was found to be 106%. Further, the cell viability, % of control (lower = more cytotoxic) in assay [2] is 266%. The Potency entry in [3], in assay [4], in assay [11], in [7], in [10] and in [8] was “inactive” in each case. The Potency entry in [9] was “inactive”. For the same compound, the Potency in assay [6] is 16.6 µM (active). The result in [15] was inactive.
In the case of `NC(=O)OCC(COC(N)=O)c1ccccc1`, in assay [1], the growth, % of control worked out at 63.7%. The cell viability, % of control (lower = more cytotoxic) in [2] was determined as 156%. Moreover, the Potency result in [3], in assay [5], in assay [10], in assay [8] and in assay [9] was “inactive” throughout. In addition, in [7], the Potency is 5.9 µM (active).
In turn, `O=C(c1ccc(F)cc1)C1CCN(CCn2c(=O)[nH]c3ccccc3c2=O)CC1` came in with a growth, % of control in assay [1] of 61.3%. In assay [2], the cell viability, % of control (lower = more cytotoxic) was 216%. Also, the Potency entry in assay [3], in assay [5], in assay [7], in assay [10], in [8] and in assay [9] was “inactive” throughout.
